Test results reported in PMC4336329 (PLoS ONE, 2015).
The campaign covered roughly 310,000 compounds. About 14,000 (4.5%) showed an effect of 50% or more. The effect is printed as a negative number. This excerpt belongs to a sample that is enriched for strong results.

Molecular target: human ether-à-go-go-related gene (hERG) potassium channel (human, UniProt Q12809)
Experiment: primary screen, population patch clamp on CHO cells stably expressing hERG; higher = less effect of the substance
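Also: peak tail current of the secondary pulse compared with the same well before compound.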

human ether-à-go-go-related gene (hERG) potassium channel, sequence (Q12809 whole entry, looked up): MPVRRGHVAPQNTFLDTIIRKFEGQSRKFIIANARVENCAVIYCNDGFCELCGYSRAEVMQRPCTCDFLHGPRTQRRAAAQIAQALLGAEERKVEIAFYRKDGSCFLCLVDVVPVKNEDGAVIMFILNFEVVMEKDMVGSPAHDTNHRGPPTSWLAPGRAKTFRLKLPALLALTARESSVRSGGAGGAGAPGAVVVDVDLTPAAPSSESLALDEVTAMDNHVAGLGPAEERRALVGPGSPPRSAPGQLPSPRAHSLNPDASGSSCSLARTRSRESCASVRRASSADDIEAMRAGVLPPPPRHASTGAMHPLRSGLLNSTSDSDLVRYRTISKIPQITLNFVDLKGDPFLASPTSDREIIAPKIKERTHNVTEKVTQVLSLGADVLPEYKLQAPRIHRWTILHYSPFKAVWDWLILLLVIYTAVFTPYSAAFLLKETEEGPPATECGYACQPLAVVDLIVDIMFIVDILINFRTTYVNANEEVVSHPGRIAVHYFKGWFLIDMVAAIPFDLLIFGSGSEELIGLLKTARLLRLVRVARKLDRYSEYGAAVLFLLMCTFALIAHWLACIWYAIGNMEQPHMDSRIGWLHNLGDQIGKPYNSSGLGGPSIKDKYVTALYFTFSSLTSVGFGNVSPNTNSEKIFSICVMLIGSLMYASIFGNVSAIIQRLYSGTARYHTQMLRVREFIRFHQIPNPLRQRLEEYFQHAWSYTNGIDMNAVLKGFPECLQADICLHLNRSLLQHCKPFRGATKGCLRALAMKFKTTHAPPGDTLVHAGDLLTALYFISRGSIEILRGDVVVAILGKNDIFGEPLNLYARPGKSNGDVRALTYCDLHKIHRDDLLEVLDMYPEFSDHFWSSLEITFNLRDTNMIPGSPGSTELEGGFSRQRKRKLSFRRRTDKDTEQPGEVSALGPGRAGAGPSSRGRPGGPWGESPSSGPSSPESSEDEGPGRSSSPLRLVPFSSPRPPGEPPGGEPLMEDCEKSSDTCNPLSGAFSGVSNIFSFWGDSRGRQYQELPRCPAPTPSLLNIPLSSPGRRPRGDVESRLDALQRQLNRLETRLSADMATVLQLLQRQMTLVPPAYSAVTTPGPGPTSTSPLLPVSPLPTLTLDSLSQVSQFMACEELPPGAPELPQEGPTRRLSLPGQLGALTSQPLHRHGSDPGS

SMILES | hERG current change (%, negative = inhibition) at 10uM
COc1ccc([C@H]2CC(=O)C=C(c3cccc(CO)c3)C2)cc1OC | -63.6%
O=C(c1ccc([N+](=O)[O-])cc1)N1CCSC1c1ccccc1 (stereo not drawn) | -39.3%
CC(=O)N1N=C(c2ccc(NS(=O)(=O)c3ccccc3)cc2)CC1c1ccco1 (stereo not drawn) | -12.2%
Cc1cc(C)c2c(N)c(C(=O)c3cccc(Cl)c3)sc2n1 | 1.67%
CC[C@@H]1C(=O)OC[C@@H]1CC1=CN=C[NH+]1C.O=[N+]([O-])[O-] | 15.7%
CC(C)CN1CCC(=O)N([C@H](CSc2ccc(Br)cc2)Cc2ccccc2)CC1 | -43.2%
COc1ccccc1N1CCN(CCN2C(=O)C3CCCN3C2=O)CC1 (stereo not drawn) | 12%
COc1ccc(/C=C(/NC(=O)c2ccccc2)C(=O)N2CCCC2)cc1 | 2.89%
Cc1oc(-c2cccc(Cl)c2)nc1CN1CCCC(C(=O)NCCCN2CCOCC2)C1 (stereo not drawn) | -28.1%
COc1ncccc1C(=O)N1CCCC(C(=O)c2cc(F)ccc2F)C1 (stereo not drawn) | -9.02%
Cc1ccc(NS(=O)(=O)c2ccc(NC(=O)N3CCCCC3)cc2)cc1 | 8.78%
COc1ccc2cc3cc(C(=O)NCCCN4CCc5ccccc5C4)sc3nc2c1 | -32.7%
Cc1ccc(S(=O)(=O)NC(CC(=O)N2CCC3(CC2)OCCO3)c2ccco2)cc1 (stereo not drawn) | 3.51%
C(=C\c1ccncc1)/c1ccccc1 | -10.6%
Cc1cccc(NC(=O)COc2cccc3c2CCN(Cc2ccccc2)C3=O)c1C | -5.8%
CN(C)C(CNc1ccc(S(C)(=O)=O)cc1[N+](=O)[O-])c1ccccc1 (stereo not drawn) | -12.6%
Cc1ccc(N=Nc2c(O)n(CN3CCOCC3)c3ccccc23)cc1 | 3.48%
Cc1nnc(C)n1N | 12.1%
O=C(NC1CCS(=O)(=O)C1)c1ccc(-c2ccc(Br)cc2)o1 (stereo not drawn) | -20.9%
CC(=O)Nc1ccc(Br)cc1C(=O)C(=O)O | -2.93%
CCCCN(C)CCNC(=S)Nc1ccc2nc(N3CCN(CC)CC3)cc(C)c2c1 | 2.83%
COc1ccc(C2C3=C(CCCC3=O)N(CC(=O)O)C3=C2C(=O)CCC3)cc1Cl | 23.8%
Cc1ccc(CNC(=O)CN2CCN(Cc3ccc(Cl)cc3)C2=O)cc1 | -20.9%

SMILES | hERG current change (%, negative = inhibition) at 10uM
O=C(CNCCc1ccc(F)cc1)Nc1cc(F)ccc1F.O=C(O)C(=O)O | -19.9%
O=C(Nc1ccc(Cl)cc1Cl)c1csc(-c2cccnc2)n1 | -1.42%
CCO/C=C1/C(=O)N(CC)c2ccccc21 | -8.33%
O=C(Nc1c2c(nn1-c1ccc(F)cc1)CS(=O)C2)c1ccco1 (stereo not drawn) | -21.4%
CC(C)(C)c1ccc(N2C(=N)SCC2=O)cc1 | -0.538%
Cc1cc(=O)oc2ccc(OCC(=O)N(Cc3ccc(F)cc3)Cc3ccco3)cc12 | -58.8%
Cc1cnc(C)c(N2CCN(C(=O)C3CCC(=O)N(CCc4cccc(F)c4)C3)CC2)n1 (stereo not drawn) | -53.9%
COc1cccc(NC(=O)CN2CCc3ccccc3C2)c1 | 10.3%
O=C1CCC(=O)N1CC(O)COc1ccccc1 (stereo not drawn) | 4.87%
c1ccc2c(c1)NC1(CCCC1)n1c-2nc2ccccc21 | -9.46%
Cc1ccccc1C(OCCN(C(C)C)C(C)C)c1ccccc1.O=C(O)/C=C\C(=O)O (stereo not drawn) | -68.3%
Cc1ccc(CNC(=O)COC(=O)CSc2ccc(Br)cc2C)cc1 | 10.9%
CCN1C(=O)c2cccc3c(S(=O)(=O)N4CCCC4C(=O)O)ccc1c23 (stereo not drawn) | 13%
OCC1(Cc2ccccc2)CCN(Cc2cccc(F)c2F)CC1 | -11.3%
CCN1C[C@]2(C)CC[C@H](OC)[C@]34C2[C@H](OC(C)=O)[C@@]2(OCO[C@@]25C[C@H](OC)[C@H]2C[C@]3(O)C5[C@H]2OC)[C@@H]14 | 39.8%
COc1ccc(CN2CCN(c3ccccn3)CC2)c(OC)c1C.O=C([O-])C(=O)[O-] | -55.8%
C=CCOCCN(CC)CC | -21.3%
Cc1ccc(C(=O)COC(=O)c2cc(Cl)ccc2O)cc1[N+](=O)[O-] | 10.4%
CC(=O)N1c2ccc(S(=O)(=O)NCCc3ccc(S(N)(=O)=O)cc3)cc2CC1C (stereo not drawn) | 13%
CCc1ccc(N2CC(C(=O)OCC(=O)Nc3ccc(C#N)cc3)CC2=O)cc1 (stereo not drawn) | -57.9%
CCN(CC)CCCNC(=O)c1cn(CC)c2ccc(S(=O)(=O)N3CCc4ccccc4C3)cc2c1=O | -52.9%
CC1=NN(/C(=N\c2nnc(C)s2)Nc2ccccc2)[C@H](c2ccc(C)cc2)S1 | -13.5%
COc1ccccc1CCN=C(N)NS(=O)(=O)c1ccc(C)c(C)c1 | 9.37%

SMILES | hERG current change (%, negative = inhibition) at 10uM
COc1cccc(C2CC(c3ccccc3Cl)n3nc(N)nc3N2)c1 (stereo not drawn) | -9.01%
Cn1c(SCCCC(=O)c2ccc(Br)cc2)nnc1-c1ccncc1 | -70.2%
CCNC(=S)N1CCN(CCN=CC2=C(O)CC(c3ccco3)CC2=O)CC1 (stereo not drawn) | 0.166%
Cc1cc(C)c(S(=O)(=O)c2ccccc2C)c(OCCN(C)C)n1 | -20.2%
c1cc(-c2ccncc2)ccn1 | 20.9%
COc1ccc(C(=O)CSc2nnc(-c3cccs3)n2-c2ccccc2)cc1 | 4.83%
CN(Cc1ccccc1)C(=S)Nc1cccnc1 | 9.05%
Cc1cc(=O)n2nc(N3CCCC(C(=O)NCc4cccc(Br)c4)C3)sc2n1 (stereo not drawn) | -30.2%
CCCN(c1ccc(C)cc1)c1nc(=O)c2cccnc2s1 | -28%
CC(C)Cn1c(=O)c2c(nc3n2CCCN3CCc2ccccc2)n(C)c1=O | -76%
COc1ccc(NC(=O)CNCCC2=CCCCC2)cc1 | 7.2%
O=C(Nc1ccc(F)cc1)c1cc(S(=O)(=O)N2CCOCC2)cs1 | -11%
CCn1c(COc2ccccc2OC)nnc1SCC#N | -3.43%
Cc1oc(-c2cccc(Cl)c2)nc1CN1CCC(C(=O)N2CCN(c3ccccn3)CC2)CC1 | -68.5%
Cc1cc(=O)[nH]c(SCCCOc2ccccc2Cl)n1 | 3.82%
Cc1n[nH]c(=O)c2c(NC(=O)CSc3nc4ccccc4c(=O)n3C(C)C)oc(C)c12 | -27%
O=C(Nc1cccc(C(F)(F)F)c1)C(Sc1ncnc2ccccc12)c1ccccc1 (stereo not drawn) | 0.968%
CCOC(=O)Cn1c(=O)c2c(nc3n2CCCCN3c2ccc(OCC)cc2)n(C)c1=O | -41.4%
Cl.O=C1c2cccc3cccc(c23)C(=O)N1CCN1CCN(CC(O)COCc2ccc(Cl)cc2)CC1 (stereo not drawn) | -72.5%
COc1ccccc1NC(=O)c1cc(OC)c(OC)cc1[N+](=O)[O-] | 4.44%
COc1ccc(OCCN(C)Cc2ccccc2)cc1 | -41.9%
C=CCN(c1ccccc1)S(=O)(=O)c1ccc2c(c1)NC(=O)C(C)C(=O)N2 (stereo not drawn) | -4.47%
Cc1ccc(S(=O)(=O)NCC(c2cccnc2)N2CCOCC2)cc1 (stereo not drawn) | 5.12%

SMILES | hERG current change (%, negative = inhibition) at 10uM
COc1ccccc1N1CCN(S(=O)(=O)c2cn(C)nc2C)CC1 | -2.6%
O=C(Nc1cc(C(=O)N2CCCC2)ccc1N1CCCC1)c1ccccc1F | -74.6%
CN1C(=O)c2ccc(C(=O)Nc3ccc(Br)cn3)cc2C1=O | 7.17%
COc1ccc(-c2nc(CN3CCN(C(=O)c4ccco4)CC3)c(C)o2)cc1OC | 1.8%
COC(=O)CCCNC(=O)CC1C(=O)NCCN1Cc1ccoc1 (stereo not drawn) | 22.1%
Cc1onc(-c2c(Cl)cccc2Cl)c1C(=O)N1CCc2ccccc21 | -19.9%
Cc1nn2c(NCCOCCO)c3c(nc2c1-c1ccccc1)CCCC3 | -74.2%
C[NH+](C)CCCN1c2ccccc2Sc2ccc(Cl)cc21.[Cl-] | -65.3%
O=C(Nc1ccccc1)C1CCN(C(=O)c2ccc([N+](=O)[O-])cc2)CC1 | -71.4%
CC(=O)Nc1ccc(S(=O)(=O)N2CCSC2c2ccc(C)cc2)cc1 (stereo not drawn) | 2.9%
Cc1ccccc1OCCn1cnc2cc([N+](=O)[O-])ccc2c1=O | -7.38%
CCN1CCN(Cc2ccc(NC(=O)Nc3ccccc3Cl)cc2)CC1 | -22.8%
Cc1oc(-c2cccc(Cl)c2)nc1CS(=O)(=O)CC(=O)NCc1ccco1 | -28.2%
Cc1cc(C)n(-c2nc3ccccc3c(=O)n2OCCOc2ccccc2)n1 | -1.88%
COC(=O)c1ccc(-c2nc3ccccc3[nH]2)cc1 | 17.8%
O=c1c2c(nc3nc(NCc4ccc(Cl)cc4)[nH]n13)CCC2 | 23.2%
CSc1ncc(CN2CCCC(C(=O)c3cccc(Cl)c3)C2)cn1 (stereo not drawn) | -47.1%
CC(=O)Nc1ccc(NC(=S)NC(=O)/C=C/c2ccc(Cl)cc2)cc1 | 17.7%
COc1cccc(CNC(=O)CCC2CCCN(C(=O)C3CCOCC3)C2)c1 (stereo not drawn) | 1.51%
CN(Cc1ccccc1)C(=O)c1cc2ccccc2o1 | -23%
O=C(NCCc1c[nH]c2ccccc12)/C(=C\c1cccnc1)NC(=O)c1ccccc1Br | -65.1%
